Compound activity (PubChem)
Only some compounds are listed: those with a hit (about 1.4% of all), similar ones and a draw of the others.
PV pol inh: poliovirus RdRp elongation inhibitors, primary screen, biochemical, fluorescence polarization, total intensity. Genome polyprotein (Poliovirus type 1 (strain Mahoney)), P03300. poliovirus polymerase elongation; stronger effect = lower value. % elongation, % (compound at 16.7 µg/mL). actives 0.66% (n = 150,000). AID 588519, 2011; in the data active = % elongation below about 90%
MbtI inh: MbtI salicylate synthase inhibitors, primary screen, biochemical, fluorescence intensity; P9WFX0; purified MbtI enzyme, fluorescence intensity read-out; inhibition, % (test concentration not listed); actives 0.89% (n = 100,000); AID 493033, 2011; in the data active = inhibition mostly above about 56%, no sharp cut-off; inactive = mostly below about 77%
Target sequence (P9WFX0 whole entry, looked up): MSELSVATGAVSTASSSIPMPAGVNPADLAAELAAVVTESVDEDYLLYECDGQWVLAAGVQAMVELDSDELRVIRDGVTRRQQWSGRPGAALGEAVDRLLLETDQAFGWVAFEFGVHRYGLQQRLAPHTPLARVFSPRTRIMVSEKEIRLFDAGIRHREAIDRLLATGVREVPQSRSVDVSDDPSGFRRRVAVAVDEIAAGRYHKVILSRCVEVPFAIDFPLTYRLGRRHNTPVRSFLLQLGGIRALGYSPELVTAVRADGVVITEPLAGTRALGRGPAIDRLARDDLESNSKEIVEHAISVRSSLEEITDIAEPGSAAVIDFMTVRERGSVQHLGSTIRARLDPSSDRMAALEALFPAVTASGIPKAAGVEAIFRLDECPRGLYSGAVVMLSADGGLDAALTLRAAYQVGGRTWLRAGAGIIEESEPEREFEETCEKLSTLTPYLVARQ
AID504770: growth inhibition of E. coli YBA685, primary screen, V. cholerae RctB inhibitors. E. coli YBA685 rctB-dependent plasmid, OD600 growth, 3 h; stronger effect = lower value. z-score (concentration not given with the values). actives 0.27% (n = 130,000); in the data active = z-score below about -2, passing the limit was not always enough
Mtb MenB inh: M. tuberculosis MenB inhibitors, primary screen, biochemical, absorbance; 1,4-dihydroxy-2-naphthoyl-CoA synthase (Mycobacterium tuberculosis (strain ATCC 25618 / …; MenB enzyme assay, absorbance read-out; actives 0.43% (n = 100,000); inhibition, % (no concentration beside the values); in the data active = inhibition above about 21%, passing the limit was not always enough
Large screens that a line does not name were inactive; ! = not confirmed by another sample.

Cc1ccc(OCC(O)Cn2c(=N)n(C)c3ccccc32)cc1 (configuration not stated)	none
CCCc1ccc(OCC(=O)Nc2sc3c(c2C(=O)OC)CCCCC3)cc1	PV pol inh 85.0 (no result: MbtI inh, AID504770, Mtb MenB inh)
COc1nc(C)cc(C)c1C(=O)O	none (no result: PV pol inh, MbtI inh, Mtb MenB inh)
Cc1nc(-c2ccc3[nH]c(=O)oc3c2)cs1	PV pol inh 74.0, MbtI inh 97.4
N#C/C(=C\c1ccco1)C(=O)Nc1ccccc1	none
CCc1ccc(Nc2ncnc3sc4c(c23)CCCC4)cc1	none (no result: MbtI inh, AID504770, Mtb MenB inh)
CCO/C=C1\C(=O)N(c2ccccc2)C(=O)c2ccccc21	PV pol inh 80.0 (no result: Mtb MenB inh)
O=C(NC1CCCCC1)c1cccc(S(=O)(=O)NCc2ccccc2)c1	none (no result: Mtb MenB inh)
COC(=O)c1ccccc1N1C(=O)C=CC1=O	AID504770 -2.5 (no result: PV pol inh, MbtI inh, Mtb MenB inh)
COc1ccc(CC(=O)Nc2ccc(-c3nnc4n3CCCCC4)cc2)cc1	none
Cc1ccc(OC(=O)C23CC4CC(CC(C4)C2)C3)cn1	Mtb MenB inh 42.2
CC(C)(C)c1nn2cnnc2n(NC(=O)Nc2cccc(Cl)c2)c1=O	AID504770 -3.55
CC(O)c1nc2cc3ccccc3cc2[nH]1 (configuration not stated)	Mtb MenB inh 34.4
CC(C(=O)N1CCCC1)N1CCN(c2ccc(F)cc2)CC1 (configuration not stated)	Mtb MenB inh 40.5
Cc1cc(C)c2c(-n3cccc3)n[nH]c2n1	none (no result: PV pol inh, MbtI inh, Mtb MenB inh)
CC1=NN(C(C)(C)C)C(=O)C1	none
Oc1ccc(Cl)cc1Sc1cc(Cl)ccc1O	AID504770 -7.1 (no result: MbtI inh)
CC(C)(C)N1Sc2ccccc2NC1=S	MbtI inh 90.2!
O=C(O)CSC1=NC2CCCCC2N1 (configuration not stated)	Mtb MenB inh 33
CN(C)CCCNc1nn2c(=O)c3ccccc3nc2c2ccccc12	PV pol inh 82.0
O=C(Nn1cnnc1)c1cccc(C(F)(F)F)c1	none (no result: PV pol inh, MbtI inh, Mtb MenB inh)
NC1CCc2cc(O)c(O)cc2C1 (configuration not stated)	MbtI inh 93 (no result: AID504770, Mtb MenB inh)
N#Cc1c(N)n(CCNS(=O)(=O)c2ccccc2)c2nc3ccccc3nc12	none
CCOC(=O)c1c(NC(=O)c2ccc(Br)cc2)sc2c1CCCC2	PV pol inh 87.0 (no result: MbtI inh, AID504770, Mtb MenB inh)
CCN(CC)S(=O)(=O)c1ccc2c(c1)nc(CC(=O)O)n2C	PV pol inh 81, MbtI inh 94
Nc1cc(=O)[nH]c(SCC(=O)Nc2ccccc2)n1	none
Cc1ccc(C(=O)CBr)cc1C	MbtI inh 88.4 (no result: Mtb MenB inh)
COc1ccc(Cc2nn3c(Cn4cnc5ccccc54)nnc3s2)cc1	MbtI inh 99.0
Cc1onc(-c2ccccc2)c1C(=O)OCc1ncc(-c2ccccc2)o1	none
CCN(CC)C(=O)C1=CC(c2ccc(F)cc2)=NS(=O)(=O)N1C	none
Cc1ccc2nc(C(C)O)[nH]c2c1 (configuration not stated)	none
CCN(CC)CCC(=O)c1ccc(F)cc1	none (no result: MbtI inh)
COc1cccc(OC(=O)CSc2nnc(-c3ccc4c(c3)OCO4)o2)c1	PV pol inh 87.0 (no result: MbtI inh, AID504770, Mtb MenB inh)
CSCc1nc2sc(C(=O)NC3CC3)c(C)c2c(=O)[nH]1	none
COC(=O)c1ccc(CSC(=N)N)cc1	none (no result: PV pol inh, MbtI inh, Mtb MenB inh)
NC(=O)Oc1ccc(I)cc1	none (no result: MbtI inh)
O=C1CN=C(Nc2ccccc2Cl)N1Cc1ccccc1	none
N#CC1=C(S)NC(=O)CC1c1ccco1 (configuration not stated)	PV pol inh 79
COc1cccc(C2Nc3ccccc3NC3=C2C(=O)CCC3)c1 (configuration not stated)	none
NCCc1cccc(Cl)c1	none
CC1=C/C(=N\Nc2ccc(C(=O)O)cc2)CC1	none
CCOc1ccccc1NC(=O)CS	MbtI inh 83
O=C(O)C1CSC2(CCN(Cc3ccccc3)CC2)N1 (configuration not stated)	Mtb MenB inh 37.7
Cc1ccc(Nc2nnc(SCc3nc4sc(C(=O)O)c(C)c4c(=O)[nH]3)s2)cc1C	PV pol inh 81
Cc1cc(Cl)ccc1OCC(=O)Nc1sc2c(c1C#N)CCC2	PV pol inh 80 (no result: MbtI inh)
CSc1[nH]c(=O)[nH]c(=O)c1C#N	none
COC(=O)Nc1sc2c(c1C(=O)OC)CCC2	none
Cc1nnc(SCC(=O)c2ccc3c(c2)NC(=O)CO3)n1C1CC1	none
CC(=O)NCCC(=O)N1CCCSC1=Nc1c(C)cccc1C	PV pol inh 88
Cc1ccc(/C=C/C(=O)NCC2CCN(C(=O)/C=C/c3ccc(C)o3)CC2)o1	MbtI inh 89
O=C(c1cnccn1)N(Cc1ccc(Cl)cc1)Cc1cc2cc3c(cc2[nH]c1=O)OCCO3	Mtb MenB inh 25.0
O=C1c2ccccc2C(=O)N1CCSc1ccccc1	none
CCC(=O)c1cc(Cl)ccc1O	none
O=C1CC(Sc2ccc3ccccc3c2)C2COC1O2 (configuration not stated)	PV pol inh 84 (no result: MbtI inh)
O=C1c2ccccc2C(=O)C1c1ccc(OC(F)F)cc1	MbtI inh 79.5
CS(=O)(=O)c1nc(-c2ccc(Br)cc2)n[nH]1	MbtI inh 89.7
O=C(CSc1nnnn1Cc1ccccc1)c1ccccc1	none
COc1ccc(NC(=O)CC2Sc3ncnn3C2=O)cc1 (configuration not stated)	MbtI inh 100.0 (no result: PV pol inh, Mtb MenB inh)
COc1ccc(-c2oc3ncn4nc(COc5ccc(Cl)cc5)nc4c3c2-c2ccc(OC)cc2)cc1	PV pol inh 55 (no result: MbtI inh, AID504770, Mtb MenB inh)
S=c1nc(Cc2ccc(Cl)cc2)[nH][nH]1	MbtI inh 97.0
Cc1ccc(S(=O)(=O)NC(=O)c2ccc(Cl)nc2Cl)cc1	PV pol inh 62 (no result: Mtb MenB inh)
CC(C)CNC(=O)c1cccc(S(=O)(=O)N2CCCCC2)c1	AID504770 -4.8 (no result: Mtb MenB inh)
CN1C/C(=C\c2cccc3ccccc23)C(=O)/C(=C/c2cccc3ccccc23)C1	none (no result: PV pol inh, MbtI inh, Mtb MenB inh)
N/C(=N\N=C1CCCCCC1)SCn1nnc2ccccc2c1=O	PV pol inh 90.0
Cc1noc(C)c1CSc1ccccc1C(=O)NC(C)c1ccc2c(c1)OCCO2 (configuration not stated)	MbtI inh 89
NCC(=O)Nc1ccc(Br)cc1	none
CC1CCc2nn(CC(=O)NC3CCCCCC3)cc2C1 (configuration not stated)	none (no result: PV pol inh, MbtI inh, Mtb MenB inh)
CC(C)(C)N1CSC(=S)N(Cc2ccco2)C1	AID504770 -7.9
N#Cc1c(Nc2ccccc2Cl)s[nH]c1=O	none
O=C(Oc1cc(Cl)cc(Cl)c1)C12CC3CC(CC(C3)C1)C2	none
CCCCn1c(-c2ccccc2)n[nH]c1=S	none
Cc1nc(-c2ccccc2)cc(=O)[nH]1	Mtb MenB inh 36.5
Cc1cc(NCCCN2CCCC2=O)n2c(nc3ccccc32)c1C#N	Mtb MenB inh 36.8
